Results filed as inconclusive are left out. Active and inactive are the calls of the source. The call rests on the fitted dose curve; in most records, active means well fitted curve in the direction sought with a large enough effect in the repeat runs; inconclusive means weak or mixed curves; inactive means no such curve, though single readings can be large; an effect the other way counts as inactive or inconclusive.
Tests used:
[1] = A CellTox Green Cytotoxicity Assay to monitor cytotoxicity in HEK293 cells - 40 hour (AID 1224871); further: nearly all actives have a fitted effect of over 45% in size
Outline: (§1)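 Dead-cell fluorescence measured kinetically: asymmetric cyanine dye, HEK293, 600 cells/well, 5 h settle, 23 nL cpd/DMSO, 37 C, reads 0–40 h every 8 h.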

[2] = qHTS RealTime-Glo MT Cell Viability Assay in HEK293 cells - 16 hour (AID 1224872); further: nearly all actives have a fitted effect of over 50% in size; on activity change, negative = cytotoxicity: top concentration of the series differs between compounds
Outline: (§2)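 Quantitative high-throughput screen of the Tox21 10K library in HEK293: cells and RealTime-Glo reagents plated together, compound added at 5 h, luminescence monitored through 40 h at 37 C.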

[3] = qHTS RealTime-Glo MT Cell Viability Assay in HepG2 cells - 8 hour (AID 1224873); further: nearly all actives have a fitted effect of over 55% in size
Outline: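 Real-time viability: cells seeded at 600 per well together with NanoLuc and cell-permeant prosubstrate, compounds added after 5 h incubation. Luminescence tracked at 0, 8, 16, 24, 32 and 40 h of exposure.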

[4] = A CellTox Green Cytotoxicity Assay to monitor cytotoxicity in HEK293 cells - 24 hour (AID 1224875); further: nearly all actives have a fitted effect of over 45% in size; on activity change: series mostly up to about 77 µM
Outline: as §1

[5] = A CellTox Green Cytotoxicity Assay to monitor cytotoxicity in HepG2 cells - 16 hour (AID 1224876); further: nearly all actives have a fitted effect of over 45% in size
Outline: (§3)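 First, HepG2 cells (600/well) mixed with reagent were plated; second, after 5 h at 37 C they received compounds via pintool; third, fluorescence was measured at 0 h through 40 h at 8 h intervals.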

[6] = qHTS RealTime-Glo MT Cell Viability Assay in HepG2 cells - 32 hour (AID 1224877); further: nearly all actives have a fitted effect of over 55% in size
Outline: (§4)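 Compound treatment began 5 h after plating HepG2 cells (600/well) with NanoLuc luciferase and prosubstrate. Plates stayed at 37 C for 40 h; luminescence was captured at six time points, 0 h through 40 h.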

[7] = A CellTox Green Cytotoxicity Assay to monitor cytotoxicity in HepG2 cells - 24 hour (AID 1224878); further: nearly all actives have a fitted effect of over 45% in size
Outline: as §3

[8] = A CellTox Green Cytotoxicity Assay to monitor cytotoxicity in HepG2 cells - 40 hour (AID 1224879); further: nearly all actives have a fitted effect of over 40% in size
Outline: as §3

[9] = qHTS RealTime-Glo MT Cell Viability Assay in HEK293 cells - 0 hour (AID 1224880); further: nearly all actives have a fitted effect of over 45% in size; on activity change, negative = cytotoxicity: top concentration of the series differs between compounds
Outline: (§5)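 600 HEK293 cells per well, dispensed already mixed with RealTime-Glo MT reagents. Compound dosing came 5 h later. The same wells were read for luminescence at 0, 8, 16, 24, 32 and 40 h of exposure at 37 C.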

[10] = A CellTox Green Cytotoxicity Assay to monitor cytotoxicity in HEK293 cells - 32 hour (AID 1224881); further: nearly all actives have a fitted effect of over 40% in size
Outline: as §1

[11] = A CellTox Green Cytotoxicity Assay to monitor cytotoxicity in HepG2 cells - 32 hour (AID 1224883); further: nearly all actives have a fitted effect of over 50% in size
Outline: as §3

[12] = qHTS RealTime-Glo MT Cell Viability Assay in HepG2 cells - 16 hour (AID 1224885); further: nearly all actives have a fitted effect of over 50% in size
Outline: as §4

[13] = qHTS RealTime-Glo MT Cell Viability Assay in HEK293 cells - 24 hour (AID 1224886); further: nearly all actives have a fitted effect of over 50% in size; on activity change, negative = cytotoxicity: top concentration of the series differs between compounds
Outline: as §2

[14] = A CellTox Green Cytotoxicity Assay to monitor cytotoxicity in HEK293 cells - 16 hour (AID 1224888); further: nearly all actives have a fitted effect of over 35% in size
Outline: as §1

[15] = qHTS RealTime-Glo MT Cell Viability Assay in HepG2 cells - 0 hour (AID 1224889); further: nearly all actives have a fitted effect of over 50% in size
Outline: as §4

[16] = A CellTox Green Cytotoxicity Assay to monitor cytotoxicity in HepG2 cells - 0 hour (AID 1224882); further: nearly all actives have a fitted effect of over 35% in size
Outline: as §3

[17] = A CellTox Green Cytotoxicity Assay to monitor cytotoxicity in HEK293 cells - 8 hour (AID 1224884); further: nearly all actives have a fitted effect of over 35% in size
Outline: as §1

[18] = qHTS RealTime-Glo MT Cell Viability Assay in HEK293 cells - 8 hour (AID 1224887); further: nearly all actives have a fitted effect of over 50% in size; on activity change, negative = cytotoxicity: top concentration of the series differs between compounds
Outline: as §5

[19] = qHTS RealTime-Glo MT Cell Viability Assay in HEK293 cells - 40 hour (AID 1224874); details: RealTime-Glo luminescence; max response: hits give low values; further: nearly all actives have a fitted effect of over 50% in size
Outline: as §5
On the % scale 0 is the no-effect control and ±100 the full control effect; potency means the concentration at half of the fitted maximal effect.

CC(=O)Oc1ccc([N+](=O)[O-])cc1CCl
active: Potency [2] 6.16 µM | Potency [13] 4.36 µM
inactive: Potency [1] | Potency [3] | Potency [4] | Potency [5] | Potency [6] | Potency [7] | Potency [8] | Potency [9] | Potency [10] | Potency [11] | Potency [12] | Potency [14] | Potency [15]

Cc1cc(=O)c2c(O)c3c(O)cc(=O)c4c3c3c(cc(O)c1c23)C(C)(C)C=4O
inactive: activity change, negative = cytotoxicity [2] -25.2% [at 15.8 µM] | viability change, negative = cytotoxic [3] -10.2% [at 15.8 µM] | activity change, negative = cytotoxicity [9] 0.327% [at 15.8 µM] | activity change, negative = cytotoxicity [18] 3.53% [at 15.8 µM] | activity change, negative = cytotoxicity [15] -2.14% [at 15.8 µM]
active: Potency [1] 4.65 µM | Potency [4] 5.22 µM | Potency [5] 4.65 µM | Potency [7] 4.65 µM | Potency [8] 3.69 µM | Potency [10] 5.22 µM | Potency [16] 4.65 µM | Potency [11] 4.14 µM | Potency [17] 7.37 µM | Potency [14] 7.37 µM

CN1CCCC(CC2c3ccccc3Sc3ccccc32)C1 (centres undefined)
active: Potency [1] 23.9 µM | Potency [19] 23.9 µM | Potency [4] 23.9 µM | Potency [5] 23.9 µM | Potency [6] 23.9 µM | Potency [7] 21.3 µM | Potency [8] 23.9 µM | Potency [10] 23.9 µM | Potency [11] 21.3 µM | Potency [13] 23.9 µM | Potency [14] 23.9 µM
inactive: Potency [3] | Potency [16] | Potency [17] | Potency [18]

O=C(OCC(O)CO)c1ccccc1Nc1ccnc2cc(Cl)ccc12 (centres undefined)
active: Potency [2] 8.49 µM | Potency [19] 8.49 µM | Potency [11] 9.52 µM | Potency [13] 7.56 µM | Potency [18] 8.49 µM
inactive: Potency [1] | Potency [3] | Potency [4] | Potency [8] | Potency [9] | Potency [10] | Potency [12] | Potency [14]

O=c1cc(-c2ccccc2)oc2cc(O)cc(O)c12
inactive: Potency [1] | Potency [3] | Potency [4] | Potency [5] | Potency [9] | Potency [10] | Potency [16] | Potency [17] | Potency [14]

C=CC(=O)OCC1CC2CC1C1CCC(COC(=O)C=C)C21 (centres undefined)
active: Potency [1] 49 µM | Potency [4] 49 µM | Potency [7] 49 µM | Potency [8] 38.9 µM | Potency [10] 49 µM | Potency [11] 43.6 µM
inactive: Potency [5] | Potency [9] | Potency [16] | Potency [17] | Potency [18] | Potency [14] | Potency [15]

Oc1c(I)cc(I)c2cccnc12
inactive: Potency [1] | Potency [2] | Potency [3] | Potency [4] | Potency [5] | Potency [6] | Potency [7] | Potency [8] | Potency [9] | Potency [10] | Potency [16] | Potency [11] | Potency [12] | Potency [18] | Potency [14] | Potency [15]

Clc1ccc(Nc2nnc(Cc3ccncc3)c3ccccc23)cc1
inactive: Potency [3] | Potency [4] | Potency [5] | Potency [8] | Potency [9] | Potency [10] | Potency [11] | Potency [17] | Potency [14] | Potency [15]
active: Potency [19] 19 µM

Cc1cccc(N(C)C(=S)Oc2ccc3c(c2)CCC3)c1
inactive: Potency [2] | Potency [3] | max response [19] -16.2% | Potency [4] | Potency [5] | Potency [6] | Potency [7] | Potency [8] | Potency [9] | Potency [10] | Potency [11] | Potency [17] | Potency [13] | Potency [18] | Potency [14] | Potency [15]

O=C1c2ccccc2C(=O)C1c1ccc(Br)cc1
inactive: Potency [2] | Potency [3] | max response [19] -7.99% | Potency [4] | Potency [5] | Potency [6] | Potency [7] | Potency [8] | Potency [9] | Potency [10] | Potency [16] | Potency [11] | Potency [17] | Potency [12] | Potency [13] | Potency [18] | Potency [14] | Potency [15]

CCOC(=O)C1=C(C)NC(C)=C(C(=O)OC)C1c1cccc(Cl)c1Cl (centres undefined)
inactive: Potency [1] | Potency [4] | Potency [5] | Potency [7] | Potency [8] | Potency [10] | Potency [16] | Potency [11] | Potency [18] | Potency [14]
active: Potency [3] 19 µM | Potency [9] 5.35 µM | Potency [12] 19 µM | Potency [15] 6.74 µM

CN(C(=O)CN(CCO)CC(=O)N(C)C(C)(C)Cc1ccccc1)C(C)(C)Cc1ccccc1
inactive: Potency [9] | Potency [16]
active: Potency [1] 23.9 µM | Potency [19] 19 µM | Potency [5] 23.9 µM | Potency [7] 23.9 µM | Potency [8] 23.9 µM | Potency [11] 23.9 µM | Potency [13] 19 µM

O=C(CCCN1CC=C(n2c(=O)[nH]c3ccccc32)CC1)c1ccc(F)cc1
inactive: Potency [1] | Potency [3] | Potency [4] | Potency [5] | Potency [6] | Potency [8] | Potency [9] | Potency [10] | Potency [16] | Potency [11] | Potency [17] | Potency [12]
active: Potency [2] 9.52 µM | Potency [13] 10.7 µM | Potency [18] 16.9 µM

CCC(=O)C1CC(C(C)C)CC=C1C (centres undefined)
inactive: Potency [1] | Potency [2] | Potency [3] | max response [19] 9.7% | Potency [4] | Potency [7] | Potency [8] | Potency [9] | Potency [10] | Potency [16] | Potency [11] | Potency [13] | Potency [18] | Potency [14] | Potency [15]
